PubChem BioAssay (NCI)
The panel holds about 83,000 compounds, 20% with a hit somewhere; the sample as a whole holds those more often.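 48-hour exposure, single concentration, 96-well plates; percent growth endpoint where 0 means no net growth. Active: below 10.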 The source made the active and inactive calls.

What was measured:
Test in all cases: NCI-60 one-dose screen, 48 h (100 = growth as untreated, 0 = no growth, -100 = all killed)
EKVX NSCLC = details: 10 µM unless noted
SN12C renal = details: 10 µM unless noted
UO-31 renal = details: 10 µM unless noted
TK-10 renal = details: 10 µM unless noted
ACHN renal = details: 10 µM unless noted
CAKI-1 renal = details: 10 µM
CCRF-CEM leukemia = details: 10 µM unless noted
MOLT-4 leukemia = details: 10 µM unless noted
SR leukemia = details: 10 µM unless noted
RPMI-8226 leukemia = details: 10 µM unless noted
OVCAR-8 ovarian = details: 10 µM unless noted
OVCAR-5 ovarian = details: 10 µM unless noted
OVCAR-4 ovarian = details: 10 µM unless noted
SK-OV-3 ovarian = details: 10 µM unless noted
IGROV1 ovarian = details: 10 µM unless noted
HS 578T breast = details: 10 µM unless noted
NCI/ADR-RES ovarian = details: 10 µM unless noted
A498 renal = details: 10 µM unless noted

Measured: growth

C(=C(\C1=NCCN1)n1cnc2ccccc21)/c1ccc2ccccc2c1
inactive: EKVX NSCLC 73.2% | SN12C renal 73.3% | UO-31 renal 68% | TK-10 renal 77.8% | ACHN renal 72.9% | CAKI-1 renal 53.3% | CCRF-CEM leukemia 63.5% | MOLT-4 leukemia 67% | SR leukemia 42.5% | RPMI-8226 leukemia 67.1% | OVCAR-8 ovarian 88.5% | OVCAR-5 ovarian 79.4% | OVCAR-4 ovarian 72.6% | SK-OV-3 ovarian 66% | IGROV1 ovarian 81.2% | HS 578T breast 57.6% | NCI/ADR-RES ovarian 76.6%

CS(=O)(=O)c1ccc2c(c1)c1c(n2S(=O)(=O)c2ccc(Cl)cc2)CCCC1
active: A498 renal -11.2% | HS 578T breast 0.523%
inactive: EKVX NSCLC 48% | SN12C renal 33.1% | UO-31 renal 37.8% | TK-10 renal 65.7% | ACHN renal 46.9% | CAKI-1 renal 29.3% | MOLT-4 leukemia 24.4% | SR leukemia 12.3% | RPMI-8226 leukemia 19.1% | OVCAR-8 ovarian 31.9% | OVCAR-5 ovarian 40.2% | OVCAR-4 ovarian 64.7% | SK-OV-3 ovarian 29.7% | IGROV1 ovarian 48% | NCI/ADR-RES ovarian 21%

CC1CCc2c(sc3nc(SCC(=O)N/N=C/c4ccc(Cl)cc4)n(-c4ccccc4)c(=O)c23)C1 (configuration not stated)
inactive: EKVX NSCLC 103% | SN12C renal 95.6% | UO-31 renal 94.2% | TK-10 renal 114% | ACHN renal 81.1% | CAKI-1 renal 75.1% | CCRF-CEM leukemia 109% | MOLT-4 leukemia 110% | SR leukemia 96% | RPMI-8226 leukemia 101% | OVCAR-8 ovarian 96.7% | OVCAR-5 ovarian 99.4% | OVCAR-4 ovarian 99.4% | SK-OV-3 ovarian 97.9% | IGROV1 ovarian 100% | HS 578T breast 82.2% | NCI/ADR-RES ovarian 97.2%

C(=C(\C1=NCCN1)n1cnc2ccccc21)/c1cccc2ccccc12
inactive: EKVX NSCLC 87.2% | SN12C renal 85.4% | UO-31 renal 62.2% | TK-10 renal 90.9% | ACHN renal 87.2% | CAKI-1 renal 68.7% | CCRF-CEM leukemia 91.1% | MOLT-4 leukemia 93.2% | SR leukemia 84.7% | RPMI-8226 leukemia 87.2% | OVCAR-8 ovarian 95.8% | OVCAR-5 ovarian 81.4% | OVCAR-4 ovarian 93.3% | SK-OV-3 ovarian 89% | IGROV1 ovarian 89.7% | HS 578T breast 92.9% | NCI/ADR-RES ovarian 96.8%

CCOC(=O)c1c(Nc2ccccc2)nn2c(-c3ccc(Br)cc3)ccnc12
inactive: EKVX NSCLC 81.5% | SN12C renal 68.3% | UO-31 renal 65.1% | TK-10 renal 90.6% | ACHN renal 34% | CAKI-1 renal 57.6% | CCRF-CEM leukemia 85.8% | MOLT-4 leukemia 87.6% | SR leukemia 70.7% | RPMI-8226 leukemia 95.8% | OVCAR-8 ovarian 69.2% | OVCAR-5 ovarian 80.4% | OVCAR-4 ovarian 53.5% | SK-OV-3 ovarian 59.2% | IGROV1 ovarian 71% | HS 578T breast 62.8% | NCI/ADR-RES ovarian 59.8%

Cc1cn(-c2cc(NC(=O)c3cncc(C#Cc4cnc5ccc(OCCCS(C)(=O)=O)nn45)c3)cc(C(F)(F)F)c2)cn1
active: CCRF-CEM leukemia 6.72% | MOLT-4 leukemia 9.79% | SR leukemia 2.78% | HS 578T breast -3.18%
inactive: EKVX NSCLC 16% | SN12C renal 16.7% | UO-31 renal 38.3% | TK-10 renal 33.8% | ACHN renal 56.2% | CAKI-1 renal 37.4% | RPMI-8226 leukemia 39.5% | OVCAR-8 ovarian 15.4% | OVCAR-5 ovarian 22.6% | OVCAR-4 ovarian 58.4% | SK-OV-3 ovarian 104% | IGROV1 ovarian 14.4% | NCI/ADR-RES ovarian 89.6%
